Data: PubChem BioAssay AID1259415 (National Center for Advancing Translational Sciences (NCATS), 2018)
In all, about 410,000 compounds went through this assay and about 18,000 (4.4%) were called active. Roughly 7% stayed inconclusive and do not appear here. Rule as the data show it: active = activity change below about -60%; inconclusive = no clear call, values can overlap the other calls; inactive = above about -39%. Shown is part of a subset that was picked to be rich in actives.

Test: qHTS Assay for inhibitors of the human cytomegalovirus (HCMV)
Conditions: HFF cells, HCMV-luciferase reporter, 72 h; at 57.5 µM; hits give low values
Summary of the method: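 Luciferase read-out from HCMV-luciferase-infected HFFs (MOI 1 PFU/cell) 72 h post infection at 37C; compounds added after 16 h cell attachment; activity normalized between buffer-only basal and Salinomycin (10uM) inhibitor controls.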
% is scaled to controls: 0 for no effect and ±100 for the full control effect.

SMILES	activity change, negative = inhibition
CN(c1ccccc1)S(=O)(=O)c1cc(C(=O)OCC(=O)N2CCN(C(=O)c3ccco3)CC2)ccc1Cl	-12% (inactive)
CC1=C(C(=O)N2CCN(c3cccc(C(F)(F)F)c3)CC2)C2(CCCCC2)OC1=O	30.4% (inactive)
CC[C@@H](C)[C@H](NC(=O)CCc1c(C)c2cc3c4c(oc3c(C)c2oc1=O)CCCC4)C(=O)O	-33.8% (inactive)
CCCn1c2ccccc2c2cnn(CC(=O)NCCCOC(C)C)c(=O)c21	-18.7% (inactive)
CC(C)c1ccc2oc(-c3cc(NC(=O)c4cccs4)ccc3Cl)nc2c1	-18.9% (inactive)
Cc1nn(C(C)C(=O)Nc2ccc(C(C)C)cc2)c(=O)c2c1sc1ccccc12 (stereo not given)	-9.99% (inactive)
O=c1n(Cc2cccc(C(F)(F)F)c2)c2ccccc2c2nc(-c3ccccc3)nn12	26.8% (inactive)
Cc1nc(SCC(=O)Nc2ccc(C(=O)O)cc2)n[nH]1	-2.57% (inactive)
CCOc1ccc(NC(=O)c2c(NCc3cccc(OC)c3OC)sc3c2CCC3)cc1	13% (inactive)
O=C(CC(c1cccs1)N1Cc2ccccc2C1=O)Nc1ccc(F)cc1F (stereo not given)	5.86% (inactive)
CCc1ccc(C(=O)C(C)OC(=O)CN2C(=O)NC3(CCCC3)C2=O)cc1 (stereo not given)	-31.9% (inactive)
CSc1ccc(NC(=O)Cn2nnnc2-c2ccccc2F)cc1	13% (inactive)
Cc1ccc(NS(=O)(=O)c2ccc(C)c(NC(=O)COc3ccc4ccccc4c3)c2)c(C)c1	-81.5% (active)
Cc1ccc(NC(=O)C(Cc2ccccc2)NS(=O)(=O)c2ccc3c(c2)oc(=O)n3C)cc1C (stereo not given)	1.25% (inactive)
COc1cc(NC(=O)CN2CCN(S(=O)(=O)c3ccc(Br)cc3)CC2)cc(OC)c1	10.7% (inactive)
COc1ccc(-n2c(=O)c3ccccc3n(Cc3ccccc3Cl)c2=O)cc1	7.59% (inactive)
COC1=CC=C2[C@H]3Cc4ccc(OC)c5c4[C@@]2(CCN3C)C1O5 (stereo not given in full)	23.5% (inactive)
CCOc1ccc(-n2c(SCC(=O)NCc3ccccc3)nc3n[nH]c(C)c3c2=N)cc1	35.6% (inactive)
CSc1ncnc2c1ncn2CCCNCC1CCCCC1	8.49% (inactive)
Cc1cc(C(=O)NNC(=O)CCC2CCCCC2)c(C)o1	-17% (inactive)
Cc1cccc(NS(=O)(=O)c2cc(Cl)ccc2Cl)n1	-15.4% (inactive)
CC(=O)Nc1c(-c2ccc(C)cc2)nc2ccc(Cl)cn12	7.31% (inactive)
CCC(C(=O)Nc1cc(OC)ccc1OC)n1c(=O)c(C(F)(F)F)nc2ccccc21 (stereo not given)	-4.66% (inactive)

SMILES	activity change, negative = inhibition
Cc1cc(C)n(CCNCc2c(C(=O)N3C[C@@H](C)O[C@@H](C)C3)nc3ccc(Cl)cn23)n1	18.2% (inactive)
O=[N+]([O-])c1ccc2nc(-c3ccccn3)[nH]c2c1	-79.3% (active)
CCC(C)(C)NC(=O)CN(C(=O)C(=O)Nc1ccc2c(c1)OCCO2)C(C)(C)CC	21.3% (inactive)
Cc1ccc(CC2CC(=O)N(c3nc(C)cc(C)n3)C2=O)cc1 (stereo not given)	-6.32% (inactive)
Cc1ccc(C(C)C)cc1OCCN1CCCC1	2.84% (inactive)
NS(=O)(=O)c1ccc(CCNC(=O)c2ccc(Cl)c(S(=O)(=O)N3CCCCCC3)c2)cc1	-69.2% (active)
O=C(CCCC(=O)N(CC(=O)NC1CCCC1)Cc1ccccc1Cl)Nc1ccccn1	-99.6% (active)
COc1ccc(S(=O)(=O)N/N=C\c2ccc(OC)c(COc3ccc(C)cc3[N+](=O)[O-])c2)cc1	12.7% (inactive)
COc1ccccc1CNC(=O)C(=O)NCC(c1ccco1)S(=O)(=O)c1ccc(F)cc1 (stereo not given)	-13.4% (inactive)
O=C(Nc1cccc(S(=O)(=O)Nc2ccc(Cl)cc2)c1)c1ccc2c(c1)OCCO2	-94.5% (active)
Nc1[nH]c(C(=O)c2ccccc2)c(-c2ccncc2)c1C(=O)NCc1cccc2ccccc12	-19.1% (inactive)
O=C1C=C(c2ccc(Cl)cc2)C(=O)N1Nc1ccccc1	-97.6% (active)
CS(=O)(=O)c1ccccc1C(=O)Nc1ccc2sccc2c1	22.5% (inactive)
O=C(Nc1cccc2c1N(C(=O)c1ccco1)CCC2)c1ccco1	-39.1% (inactive)
Cc1nn(-c2ccccc2)c(Cl)c1/C=N/NC(=O)c1nn(C)cc1[N+](=O)[O-]	-99% (active)
CC(=O)c1ccc(OCC(=O)N(C)C2CCS(=O)(=O)C2)cc1 (stereo not given)	-17% (inactive)
Cc1onc(-c2c(Cl)cccc2Cl)c1C(=O)c1c[nH]c(C(=O)NC2CC2)c1	16.8% (inactive)
CSc1nc(-c2ccccc2Cl)nc2c1Cc1c(CO)cnc(C)c1O2	9.54% (inactive)
C=Cc1ccc(Cn2c(C(=O)OC)cc3sc(C)cc32)cc1	-33.1% (inactive)
COc1ccc(CCNc2cc(N3CCN(C(=O)c4ccccc4OC)CC3)ccc2[N+](=O)[O-])cc1OC	-94% (active)
CC(Sc1ccc(S(=O)(=O)N2CCN(C)CC2)cn1)C(=O)NC1CCCC(C)C1C (stereo not given)	-4.06% (inactive)
CC(=O)N1c2ccc(S(=O)(=O)N3CCCC(C(=O)NCc4ccc(Cl)cc4)C3)cc2CC1C (stereo not given)	-75.8% (active)
